The sample as a whole holds a higher share of the strongest signals than the screen did.
Legend:
Test in all cases: glycan array binding signal (z-score within array); higher = stronger binding
Settings in all cases: glycan notation: IUPAC condensed, linker removed
Gal6S(b1-3)GlcNAc6S = molecular target: Gal6S(b1-3)GlcNAc6S
Method in brief: (§1)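 Glycan array data came from 3228 arrays in the Consortium for Functional Glycomics database, and only arrays with an available protein sequence were kept. Glycan names were put into IUPAC-condensed notation, and columns mapping to the same glycan were averaged. The binding signal is a within-array Z-score, averaged across arrays of one protein sequence run at different concentrations or buffers and across linkers. A negative Z-score can be read as non-binding.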

GalNAc4S6S(b1-4)GlcNAc = molecular target: GalNAc4S6S(b1-4)GlcNAc
Method in brief: as §1

Glc(a1-4)Glc = molecular target: Glc(a1-4)Glc
Method in brief: as §1

[1] = molecular target: GlcA3S(b1-3)Gal(b1-4)GlcNAc(b1-3)Gal(b1-4)Glc
Method in brief: as §1

[2] = molecular target: GlcNAc(a1-4)Gal(b1-3)GlcNAc
Method in brief: as §1

[3] = molecular target: GlcNAc(b1-2)Man(a1-3)[GlcNAc(b1-2)Man(a1-6)]Man(b1-4)GlcNAc(b1-4)GlcNAc
Method in brief: as §1

Man(a1-3)[Man(a1-6)]Man = molecular target: Man(a1-3)[Man(a1-6)]Man
Method in brief: as §1

Man(a1-6)Man = molecular target: Man(a1-6)Man
Method in brief: as §1

[4] = molecular target: Neu5Ac(a2-3)Gal(b1-3)GalNAc6S
Method in brief: as §1

[5] = molecular target: Neu5Ac(a2-3)Gal(b1-4)GlcNAc(b1-2)[Neu5Ac(a2-3)Gal(b1-4)GlcNAc(b1-4)]Man(a1-3)[GlcNAc(b1-4)][Neu5Ac(a2-3)Gal(b1-4)GlcNAc(b1-2)[Neu5Ac(a2-3)Gal(b1-4)GlcNAc(b1-6)]Man(a1-6)]Man(b1-4)GlcNAc(b1-4)GlcNAc
Method in brief: as §1

[6] = molecular target: Neu5Ac(a2-3)Gal(b1-4)GlcNAc(b1-3)Gal(b1-4)GlcNAc(b1-2)Man(a1-3)[Neu5Ac(a2-3)Gal(b1-4)GlcNAc(b1-3)Gal(b1-4)GlcNAc(b1-2)Man(a1-6)]Man(b1-4)GlcNAc(b1-4)GlcNAc
Method in brief: as §1

[7] = molecular target: Neu5Ac(a2-3)Gal(b1-4)GlcNAc(b1-3)Gal(b1-4)GlcNAc(b1-3)GalNAc
Method in brief: as §1

[8] = molecular target: Neu5Ac(a2-3)Gal(b1-4)[Fuc(a1-3)]GlcNAc(b1-3)GalNAc
Method in brief: as §1

[9] = molecular target: Neu5Ac(a2-3)Gal6S(b1-4)[Fuc(a1-3)]GlcNAc
Method in brief: as §1

[10] = molecular target: Neu5Ac(a2-3)[GalNAc(b1-4)]Gal(b1-4)Glc
Method in brief: as §1

[11] = molecular target: Neu5Ac(a2-6)Gal(b1-3)GlcNAc(b1-3)[Gal(b1-4)GlcNAc(b1-6)]Gal(b1-4)Glc
Method in brief: as §1

[12] = molecular target: Neu5Ac(a2-6)Gal(b1-4)GlcNAc(b1-3)Gal(b1-4)GlcNAc(b1-3)GalNAc
Method in brief: as §1

[13] = molecular target: Neu5Ac(a2-6)Gal(b1-4)GlcNAc6S
Method in brief: as §1

[14] = molecular target: Neu5Ac(a2-8)Neu5Ac(a2-3)[Gal(b1-3)GalNAc(b1-4)]Gal(b1-4)Glc
Method in brief: as §1

[15] = molecular target: Neu5Gc(b2-6)Gal(b1-4)GlcNAc
Method in brief: as §1

B1: TAL6-4LysM (Trichoderma atroviride) (protein)
chain: AADSIPSISPTGIITPTPTQSGMVSNCNKFYDVHSNDGCSAIASSQHVDLSSLYKWNPAIKTDCSGLQASVYVCIGILTTSMSTTSKLPTTTSKPSTTSKPPTGITTPTPTQSGMVKNCNKFYDVHSGDGCSAIASSQKVNLSSFYLWNPAVKTDCSGLQASVFVCIGTLTTSMSTTTSKLPTTTSKPSTTSKPPTGIITPTPTQNGMVKNCNKFYDVHSGDGCSAIASSQKVNLSSFYLWNPAVKTDCSGLQASVFVCVGTATTTTAAGITTPTPTQSGMVSGCNKFYDVHAGDGCSAIASSQKIALSSLYKWNPAVKTDCSGLQASVYICIGVGNAAAARVTGALEQKLISEEDLNSAVDHHHHHH
B1 was tested, and the “glycan array binding signal (z-score)” value (Gal6S(b1-3)GlcNAc6S) was 0.018, the “glycan array binding signal (z-score)” value (GalNAc4S6S(b1-4)GlcNAc) was 1.16 and the “glycan array binding signal (z-score)” value (Glc(a1-4)Glc) was -0.584. The “glycan array binding signal (z-score)” value [1] was 1.02, the “glycan array binding signal (z-score)” value [2] was -0.119 and the “glycan array binding signal (z-score)” value [3] was 2.79. For the same binder, the “glycan array binding signal (z-score)” value (Man(a1-3)[Man(a1-6)]Man) was 3.24, the “glycan array binding signal (z-score)” value (Man(a1-6)Man) was -1.37 and the “glycan array binding signal (z-score)” value [4] was 0.743. For the same binder, the “glycan array binding signal (z-score)” value [5] was -1.17, the “glycan array binding signal (z-score)” value [6] was 2.52 and the “glycan array binding signal (z-score)” value [7] was -0.304. The “glycan array binding signal (z-score)” value [8] was -0.18, the “glycan array binding signal (z-score)” value [9] was -1.06 and the “glycan array binding signal (z-score)” value [10] was -1.03. The “glycan array binding signal (z-score)” value [11] was 0.176, the “glycan array binding signal (z-score)” value [12] was 3.9 and the “glycan array binding signal (z-score)” value [13] was 1.36. The “glycan array binding signal (z-score)” value [14] was -0.586 and the “glycan array binding signal (z-score)” value [15] was -0.286.

— the supplement of paper PMC8728848
